Active and inactive are the calls of the source. How the source made its calls: active means hit-call score of the fitted dose curve at least 0.9, where 1 is the maximum; inactive means score below 0.9.

Test system in the first assay: not listed separately
The assay is described as follows: ATG_NFI_CIS: Attagene CIS-FACTORIAL HepG2 Assay for human Nuclear Factor I (NFI) (AID 2282989). Particulars: HepG2 cis-regulatory reporter, NFI response element transcription; actives raise or lower the signal. Summed up: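 HepG2, transient MRTU, 24 h exposure; RNA→cDNA→PCR→FAM label→HpaI→CE fluorescence. Bidirectional fit, DMSO = baseline.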
In the case of `O=C(O)CCCCCCCCCCC(=O)O`, the result was inactive.

As for `O=S(=O)(O)NC1CCCCC1`, the compound was called inactive.

As for `CCCC(=O)OCCC(C)CCC=C(C)C` (centres undefined), the compound was classed as inactive.

For the compound `Nc1nc2ccc([N+](=O)[O-])cc2s1`, the call was inactive.

In the case of `C=CC(C)(C)O`, the compound was called inactive.

As for `Cc1ccc(C(C)C)cc1O`, the result was inactive.

`CC(c1cc2ccccc2s1)N(O)C(N)=O` (centres undefined): the compound was classed as inactive.

Turning to `CCCCCCCCCOC(C)=O`, the compound was classed as inactive.

What is called AC50 is the concentration giving half of the maximal activity seen. On to `N#Cc1nc(Cl)c(Cl)c(Cl)c1Cl`, for which the AC50 was 6.05 µM (active).

`O=S(=O)(O)c1cccc2c(S(=O)(=O)O)cccc12`: the compound was called inactive.

With `Cc1ccc(C=O)s1`, the outcome was inactive.

`NC(=O)c1ccccc1Cl`: the AC50 is 61.6 µM (active).

With `O=C(COc1ccc(Cl)cc1)N1CCN(Cc2ccc3c(c2)OCO3)CC1`, the compound was classed as inactive.

As for `C=CC(=O)OCC(O)COc1ccccc1` (centres undefined), the compound was called inactive.

As to `CC1(C)CCC(C)(C)c2cc(C(=O)Nc3ccc(C(=O)O)cc3)ccc21`, the compound was called inactive.

As to `C=O`, the result was inactive.

For another assay, the target named is Myc proto-oncogene protein (Homo sapiens) (UniProt P01106). Briefly: ATG_Myc_CIS: Attagene CIS-FACTORIAL HepG2 Assay for human Myelocytomatosis (Myc) Proto-Oncogene Transcription Factor (AID 2282990). As to conditions: HepG2, Attagene cis-reporter transcription factor activity; actives raise or lower the signal. Summed up: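 DMSO-normalised, bidirectionally fitted reporter mRNA signal. HepG2 cells transfected with cis reporter constructs, treated 24 h; transcripts detected by RT-PCR, 6-FAM primer extension and CE.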
Sequence of Myc proto-oncogene protein (Homo sapiens) (P01106 whole entry, looked up): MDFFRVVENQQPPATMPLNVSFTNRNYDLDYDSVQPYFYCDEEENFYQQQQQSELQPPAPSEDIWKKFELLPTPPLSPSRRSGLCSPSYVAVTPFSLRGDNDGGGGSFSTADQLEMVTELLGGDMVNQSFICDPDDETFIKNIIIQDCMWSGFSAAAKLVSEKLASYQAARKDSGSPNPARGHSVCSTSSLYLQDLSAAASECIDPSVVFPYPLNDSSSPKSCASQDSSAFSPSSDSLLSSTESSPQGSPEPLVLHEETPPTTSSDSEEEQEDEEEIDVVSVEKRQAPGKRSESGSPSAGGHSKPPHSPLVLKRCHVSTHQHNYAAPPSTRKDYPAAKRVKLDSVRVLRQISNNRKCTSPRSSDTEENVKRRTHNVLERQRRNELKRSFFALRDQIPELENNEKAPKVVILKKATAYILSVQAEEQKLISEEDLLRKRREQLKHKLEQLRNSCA
Regarding `CN(C)c1ccc(O)c2c1C[C@H]1C[C@H]3[C@H](N(C)C)C(=O)C(C(N)=O)=C(O)[C@@]3(O)C(=O)C1=C2O`, the compound was classed as inactive.

`CC(C)(Oc1ccc(CCNC(=O)c2ccc(Cl)cc2)cc1)C(=O)O`: the compound was classed as inactive.

Take `CC(O)C(C)O` (centres undefined): the outcome was inactive.

On to `C=CCOc1nc(OCC=C)nc(OCC=C)n1`, for which the result was inactive.

For the compound `CCOC(=O)c1ccccc1OC`, the compound was classed as inactive.

`C=CC[N+](C)(C)CC=C`: the call was inactive.

Consider `CC(C)(C)C(=O)c1ccccc1`, for which the result was inactive.

For `OCCOc1cccc(OCCO)c1`, the compound was called inactive.

As for `CC1=CC(=O)NS(=O)(=O)O1`, the compound was classed as inactive.

For the compound `Cc1ccc(C(=O)O)o1`, the compound was called inactive.

With `C#C[C@]1(O)CC[C@H]2[C@@H]3CCC4=Cc5oncc5C[C@]4(C)[C@H]3CC[C@@]21C`, the result was inactive.

For the compound `CC1CCC(C(C)CS)CC1S` (centres undefined), the AC50 was 52.4 µM (active).

As for `O=[N+]([O-])c1ccc(C=Cc2ccc([N+](=O)[O-])cc2S(=O)(=O)O)c(S(=O)(=O)O)c1`, the result was inactive.

Take `Cc1c(N(C)C)c(=O)n(-c2ccccc2)n1C`: the compound was called inactive.

In the case of `COCCOCCOCCOCCOCCO`, the result was inactive.

For `O=C1NC(=O)c2ccccc21`, the result was inactive.

Regarding `O=c1oc(=O)c2cc3c(=O)oc(=O)c3cc12`, the result was inactive.

Take `Nc1cc(N)cc(C(=O)O)c1`: the result was inactive.

On to `C=CC(=O)OCCOCCOCC`, for which the outcome was inactive.

As to `CCCCCCCCCCCCOCCO`, the AC50 is 50.2 µM (active).

As for `CC(=O)O[C@]1(C(C)=O)CC[C@H]2[C@@H]3C[C@H](C)C4=CC(=O)CC[C@]4(C)[C@H]3CC[C@@]21C`, the compound was classed as inactive.

Consider `O=C(O)C[C@H](O)C[C@H](O)/C=C/c1c(C2CC2)nc2ccccc2c1-c1ccc(F)cc1`, for which the call was inactive.

Take `O=C(O)CCCCCCCCCCC(=O)O`: the outcome was inactive.

Consider `O=S(=O)(O)NC1CCCCC1`, for which the compound was classed as inactive.

Take `CCCC(=O)OCCC(C)CCC=C(C)C` (centres undefined): the compound was called inactive.

On to `Nc1nc2ccc([N+](=O)[O-])cc2s1`, for which the call was inactive.

As for `C=CC(C)(C)O`, the call was inactive.

Take `Cc1ccc(C(C)C)cc1O`: the call was inactive.

On to `CC(c1cc2ccccc2s1)N(O)C(N)=O` (centres undefined), for which the compound was called inactive.

Turning to `CCCCCCCCCOC(C)=O`, the compound was classed as inactive.

As to `N#Cc1nc(Cl)c(Cl)c(Cl)c1Cl`, the compound was classed as inactive.

Regarding `O=S(=O)(O)c1cccc2c(S(=O)(=O)O)cccc12`, the outcome was inactive.

For the compound `Cc1ccc(C=O)s1`, the compound was called inactive.

Take `NC(=O)c1ccccc1Cl`: the outcome was inactive.

With `O=C(COc1ccc(Cl)cc1)N1CCN(Cc2ccc3c(c2)OCO3)CC1`, the result was inactive.

`C=CC(=O)OCC(O)COc1ccccc1` (centres undefined): the result was inactive.

Turning to `CC1(C)CCC(C)(C)c2cc(C(=O)Nc3ccc(C(=O)O)cc3)ccc21`, the outcome was inactive.

Take `C=O`: the compound was classed as inactive.

Values taken from PubChem BioAssay (EPA / NIEHS).
